Nrf2 inh: inhibitors of Nrf2 signaling | A549 ARE-Fluc reporter, luciferase luminescence, 18-24 h | Potency, µM (titrated, usually from 46 µM), for the others: top-dose activity change, negative = inhibition, actives largely listed as inhibitors | 2.1% of 360,000 active | AID 504444; also: potency is read from the fitted curve at half-maximal effect; % is scaled to controls: 0 for no effect and ±100 for the full control effect; nearly all actives have a fitted effect of over 60% in size
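Concentration-response testing used A549 ARE_Fluc cells at 5000 cells/well. Following an 18-24 h compound incubation, viability was read by fluorescence (Ex 405/Em 525) and luciferase output by luminescence.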
LDHA inh: blocks human lactate dehydrogenase A; purified LDHA, NADH/diaphorase-resazurin fluorescence; active compounds read low; activity change, % (values are at about 110 or 230 µM); 0.15% of 480,000 active; AID 1347041; in the data active = activity change below about -30%; inconclusive = mostly about -25% to -30%;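 also: plate controls were DMSO wells for no effect and wells without enzyme for full effect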
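Enzyme activity of human lactate dehydrogenase 5 (2 nM; 0.06 mM NADH, 0.2 mM pyruvate, 5 min, RT) is measured via a resazurin/diaphorase fluorescence readout of residual NADH.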
Nrf2 ARE act: Nrf2 pathway activation | Potency, µM (highest dose often 46.1 µM), for the others: at the top dose activation, actives largely listed as activators | 0.31% of 410,000 active | AREc32 ARE-luciferase reporter (MCF7-derived line), luminescence, 24 h; also: potency is read from the fitted curve at half-maximal effect; % of control where 0% means no effect; nearly all actives have a fitted effect of over 65% in size
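Nrf2 activation is followed as ARE-luciferase induction in the AREc32 line after one day of compound treatment; luminescence is read with Steady-Glo.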
mIDH1 inhibitor: human IDH1 R132H inhibition | AID 602179 | 0.093% of 390,000 active | O75874 | IDH1-R132H enzyme, NADPH consumption, diaphorase/resazurin fluorescence | Potency, µM (series often up to 76.6 µM), without a hit: at the highest dose activity change, negative = inhibition, most hits filed as inhibitors; also: potency is read from the fitted curve at half-maximal effect; % is scaled to controls: 0 for no effect and ±100 for the full control effect; nearly all actives have a fitted effect of over 65% in size
Target sequence (O75874 whole entry R132H, stated change not applied): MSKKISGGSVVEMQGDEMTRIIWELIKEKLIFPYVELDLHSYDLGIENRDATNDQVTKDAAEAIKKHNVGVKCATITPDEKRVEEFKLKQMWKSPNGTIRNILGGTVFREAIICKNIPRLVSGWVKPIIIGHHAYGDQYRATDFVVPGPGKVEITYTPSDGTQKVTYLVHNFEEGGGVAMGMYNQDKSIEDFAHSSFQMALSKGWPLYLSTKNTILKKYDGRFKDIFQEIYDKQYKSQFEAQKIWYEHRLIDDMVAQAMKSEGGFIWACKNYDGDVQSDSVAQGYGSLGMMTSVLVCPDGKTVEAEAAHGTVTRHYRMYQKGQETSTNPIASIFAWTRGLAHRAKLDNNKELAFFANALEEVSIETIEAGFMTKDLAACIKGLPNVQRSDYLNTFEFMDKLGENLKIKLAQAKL
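IDH1-R132H (0.5 ug/mL) preincubated 30 min with compound, then NADPH (0.016 mM) and alpha-KG (2 mM) added; 80 min at RT, pH 7.5. Remaining NADPH coupled via diaphorase/resazurin to fluorescence (540/590 nm); concentration-response curves normalized to no-enzyme control.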
12-LOX inh: blocks human arachidonate 12S-lipoxygenase | P18054 | purified 12hLO, xylenol orange hydroperoxide absorbance | Potency, µM (top dose mostly 108 µM), for the others: at the highest dose activity change, negative = inhibition, usual class: inhibitors | 1.1% of 580,000 active | AID 1671190; also: potency is read from the fitted curve at half-maximal effect; % is scaled to controls: 0 for no effect and ±100 for the full control effect
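Purified human 12hLO at 150 nM in 25 mM Hepes, 0.01% Triton X-100, pH 7.0, preincubated 15 min at room temperature with compound. Reaction started with 40 uM arachidonic acid, 30 min at room temperature. Hydroperoxide measured by Fe-xylenol orange, 573/405 nm absorbance ratio.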
A549 viability: kills or reduces viability of A549 cells in Nrf2 counter-screen; A549 ARE-Fluc cells, CellTiter-Fluor viability, 18-24 h; Potency, µM (highest dose often 46 µM), without a hit: at the highest dose activity change, negative = cytotoxicity, hits mostly inhibitors; 0.16% of 390,000 active; AID 504648; also: potency is read from the fitted curve at half-maximal effect; % is scaled to controls: 0 for no effect and ±100 for the full control effect
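A549 ARE_Fluc cells in 5% FBS OPTI-MEM were exposed to compounds in concentration-response for 18-24 h at 37 deg C. Viability was read by CellTiter-Fluor fluorescence (Ex 405/Em 525) after 30 min, before the luciferase read.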
Numbers without * were called inactive; ? = inconclusive; . = not tested or not shown; ! = repeats disagree; [ ] = dose if it differs, or a comment. Rows were chosen to be rich in hits. Some 2.7% of all compounds tested hit in one or more screens of this group. Unless noted, calls follow the shape of the dose curve; as a rule, active = well fitted curve in the direction sought with a large enough effect; inconclusive = small, poorly fitted or top-dose-only effect, or another doubt; inactive = no such curve, though single readings can be large; an effect the other way counts as inactive or inconclusive.

SMILES	Nrf2 inh	LDHA inh	Nrf2 ARE act	mIDH1 inhibitor	12-LOX inh	A549 viability
O=[N+]([O-])c1cccc(-c2csc(N/N=C/c3cccc(O)c3)n2)c1	18µM*	-8	24%	0%	-25%	?
COc1ccc(C2C(C(C)=O)=C(O)C(=O)N2c2nc3ccccc3s2)cc1OC (stereo not drawn)	-6%	-13	1%	-5%	45µM*	-3%
CCOC(=O)C(=NC1CCS(=O)(=O)C1)NNc1ccc(Br)cc1 (stereo not drawn)	0%	7	4%	1%	16µM*	-3%
CC(C)(C)C(=O)Nc1cccc(CN2CCSCC2)c1	.	5	.	.	25%	.
N#CC1=C(N)OC2=C(C(=O)CC(c3ccc(Cl)cc3)C2)C1c1ccccc1Cl (stereo not drawn)	.	2	.	.	16µM*	.
CC(C)(C)c1ccc(-c2nnc(SCCC#N)n2C2CCCC2)cc1	21µM*	-1	2%	2%	-4%	?
COc1ccc(N2C(=O)CCC2(C#N)c2ccccc2OCc2ccccc2)cc1 (stereo not drawn)	.	4	.	.	20%	.
O=C(Nc1ccc2oc(-c3ccccc3Br)nc2c1)c1ccc2c(c1)OCO2	.	2	.	.	-17%	.
CC(=NNc1ccccc1)C(C)=NNc1ccccc1	4%	8	2%	5%	40µM*	0%
Cc1ccc(C(=O)Nc2nc(C)c(C(=O)N(C)C)s2)o1	?	-2	0%	13%	110%	9%
CC(C)c1ccc(-c2nc3cc(NC(=O)c4cccnc4)ccc3o2)cc1	.	7	.	.	40µM*	.
COC(=O)c1ccc(OC)cc1	.	.	.	.	24%[176 µM]	.
O=C(O)C1CCCCC1C(=O)Nc1nc(-c2ccc(Cl)s2)cs1 (stereo not drawn)	-5%	-7	5%	-15%	?	10%
Cc1nc(NCc2ccco2)sc1C(=O)NCCC(C)C	.	8	.	.	8%	.
CCOc1ccccc1NC(=O)c1ccc(C)c(S(=O)(=O)Nc2cccc(C)c2C)c1	.	4	.	.	?	.
CCC(C)(C)NC(=O)c1ccc(Sc2nncn2C)c([N+](=O)[O-])c1	17%	4	0%	7%	-3%	4%
Cc1cccc(OCCSc2nc3ccccc3n2CC(O)CO)c1 (stereo not drawn)	.	2	.	.	30%	.
O=C(O)CN1C(=O)/C(=C\c2cc([N+](=O)[O-])ccc2OCc2ccccc2Cl)SC1=S	4%	5	0%	-21%	14µM*	0%
Nc1ncnc2c1nc(Cl)n2[C@@H]1O[C@H](CO)[C@@H](O)[C@@H]1O	21µM*	-8	.	.	-23%[57.4 µM]	-14%
CCOC(=O)C(=NC(C)CC)NNc1ccc(Br)cc1 (stereo not drawn)	27%	3	2%	-7%	28µM*	0%
Cc1ccc(C(=O)N2CCC3(CC2)NC(=O)N(c2cccc(Cl)c2)N3)c(C)c1	.	.	.	.	1.4µM*	.
CCCCN(C)S(=O)(=O)c1ccc(C(=O)Nc2nnc(CSC)o2)cc1	10µM*	1	0%	-3%	3%	-20%
O=C(Nc1ccccc1)Nc1nnc(CSCc2ccccc2Cl)s1	?	0	0%[9.22 µM]	0%	-7%	-2%
CSc1ccc(/C=N/NC(=O)c2ccc(C)c(C)c2)cc1	-22%	-48*	0%	2%	-5%	-10%
O=C(Nc1nc(-c2cccs2)cs1)c1ccc(S(=O)(=O)N2CCCCC2)cc1	21µM*	-6	12%	-8%	3%	-5%
SMILES	Nrf2 inh	LDHA inh	Nrf2 ARE act	mIDH1 inhibitor	12-LOX inh	A549 viability
Cc1ccccc1NC(=O)CSc1nc2cc3c(cc2cc1C)CCC3	-22%	-3	0%	-2%	-19%	?
Cc1cc(=O)c2cc(C(=O)Nc3ccccc3C)ccc2[nH]1	21µM*	-5	0%	-13%	-3%	7%
COc1ccc(NC(=O)c2ccc(-c3nc(CSc4ccc(C)cc4)c(C)o3)cc2)cc1Cl	23µM*	-1	0%	-15%	-26%	-13%
c1ccc2sc(SSc3nc4ccccc4s3)nc2c1	.	.	.	.	5µM*	.
CCOc1ccc(NC(=O)Cn2c(=O)n(Cc3ccc(C(=O)NCc4ccc(C)cc4)cc3)c(=O)c3ccccc32)cc1	18µM*	-3	0%	-2%	?	-14%
CC1CCN(C(=O)c2cc3c(ccc4ccccc43)o2)CC1	?	2	-1%	7%	45µM*	11%
Oc1c(Cl)cc(Cl)cc1C=Nc1cccc(C(F)(F)F)c1	.	0	.	.	?	.
CN(C)c1ccc(/C=C/c2c[n+](C)cc3ccccc23)cc1	.	-8	.	.	.	.
Cc1ccc2[nH]c(=O)c(CN(CCc3ccccc3)C(c3nnnn3Cc3ccco3)C(C)C)cc2c1 (stereo not drawn)	?	-5	-1%	-15%	11µM*	-18%
CSc1nc(N)nc(SCC(=O)Nc2cccc(F)c2)c1C#N	?	1	11%	-1%	-4%	9%
N#CC1=C(S)N(c2ccccc2)C(c2ccc(-c3cc(Cl)ccc3Cl)o2)NC1=O (stereo not drawn)	1%	-10	0%	-5%	?	3%
Oc1ccc(CN2CCc3ccccc3C2)c2cccnc12	5.8µM*	40	3%	12%	?	.
Cc1ccc2nc(C3=C(O)CN(c4cccc(Cl)c4C)C3=N)[nH]c2c1	.	5	.	.	29%	.
COC(=O)c1c(Cc2cc(Cl)ccc2Cl)c[nH]c1C	.	9	.	.	?	.
COc1ccc(CN2CCN(C(=O)c3ccc(S(=O)(=O)N4CCCCCC4)cc3)CC2)cc1	?	-4	4%	2%	?	-3%
CCc1ccc(C(=O)c2cn(Cc3ccccc3)c3cc(OC)c(OC)cc3c2=O)cc1	?	-7	0%	-3%	-19%	21µM*
Nc1ccc(-c2ccn[nH]2)cc1	.	1	.	.	?	.
Cc1ccc(C(=O)/C=C/c2cc(Br)c(O)c(Br)c2)cc1	.	19	.	.	28µM*	.
Cc1ccccc1C(=O)NNC(=S)Nc1ccccc1	.	-10	.	.	14%	.
COCCN1CCN(C(=O)c2cc(COc3ccc(F)c(F)c3)on2)CC1	14%	-5	0%	-1%	-24%	8%
Cc1ccc(C)c(CS(=O)(=O)Cc2nc(C)no2)c1	.	-1	.	.	?	.
Cc1cc(Cl)ccc1NC(=S)NCCC(c1ccccc1)c1ccccc1	16µM*	-2	3%	8%	?	?
